Results as given in PubChem BioAssay AID504834 (National Center for Advancing Translational Sciences (NCATS), 2011).
About 22,000 (6.9%) of roughly 320,000 compounds were called active. Not shown: some 27% with an inconclusive outcome. This is one part of a sample in which actives are shown more often than they occur. A number with no mark means an inactive call. Calls come from the whole dose curve; as a rule, active = well fitted inhibition curve with a large enough effect; inconclusive = small, poorly fitted or top-dose-only effect, or another doubt; inactive = no such curve, though single readings can be large or run the other way.

assay: Primary qHTS for delayed death inhibitors of the malarial parasite plastid, 96 hour incubation; settings: P. falciparum luciferase reporter growth; series mostly up to 28.7 µM; activity change, negative = inhibition: at the top concentration
In short: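 Luminescence readout: decreased luciferase signal marks inhibited growth of reporter-expressing P. falciparum in infected red cells (2% hematocrit, 0.05% parasitemia final), exposed to compound two generations (96 h, 37 C, 5% CO2).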
% is set by controls: 0 for no effect and ±100 for the full control effect; potency is the fitted concentration of half-maximal effect.

Row | SMILES | activity change, negative = inhibition | Potency
1 | Cc1ccc(C(=O)OCC(=O)N2CC(C)CC(C)C2)cc1S(=O)(=O)N1CCCCC1 (stereo not given) | 8.7% | –
2 | c1ccc(NCc2cccc3ccccc23)nc1 | -21% | –
3 | COc1ccc(C(C(=O)NC2CCCC2)N(CCCO)C(=O)Cn2nnc(-c3ccc(C)o3)n2)cc1 (stereo not given) | – | 3.7 µM (active)
4 | CCOc1cc(C2C(C(=O)c3ccco3)=C(O)C(=O)N2Cc2ccccc2)ccc1O (stereo not given) | 10.9% | –
5 | Cn1c(SCC(=O)N/N=C/c2ccc(O)c(O)c2)nc2ccccc21 | 0.417% | –
6 | CCOC(=O)N1CCN(C(=O)CSc2nc(=O)n3cccc(C)c3n2)CC1 | 8.94% | –
7 | O=C(O)CCCC(=O)N1N=C(c2ccco2)CC1c1ccco1 (stereo not given) | -25.2% | –
8 | Cc1c(S(=O)(=O)N2CC(C)CC(C)C2)c(=O)n(C)c(=O)n1C (stereo not given) | 17.7% | –
9 | Cc1ccc(S(=O)(=O)NCC(=O)N2CCOCCOCCOCCOCC2)cc1 | 12.9% | –
10 | COc1ccc(C(=O)Oc2ccc(-c3nnco3)cc2)cc1S(=O)(=O)N1CCOCC1 | 22.5% | –
11 | C=CCn1c(CNS(=O)(=O)c2ccc(Br)cc2)nnc1SC | -3.42% | –
12 | COc1cc(OC)nc(NC(=O)CCl)n1 | 4.17% | –
13 | Cc1cc(=O)oc2cc(NC(=O)C(C)Oc3ccccc3)ccc12 (stereo not given) | 35.7% | –
14 | Cc1ccc(CN2CCCC(C(=O)c3ccc4c(c3)OCO4)C2)cc1C (stereo not given) | -0.489% | –
15 | COCCNC(=S)N/N=C/c1c(C)[nH]c2ccccc12 | -2.14% | –
16 | Cc1ccc(S(=O)(=O)NNC(=O)Nc2cccc3ccccc23)cc1 | – | 1.85 µM (active)
17 | CCOc1ccc(C(CCc2ccccc2)NC(=O)c2ccc(OC)c(OC)c2)cc1OCC (stereo not given) | – | 0.233 µM (active)
18 | COc1ccc(CNc2nc3c(c(=O)[nH]c(=O)n3C)n2Cc2ccccc2)cc1 | 12.3% | –
19 | CCCc1c(C(=O)Nc2ccc(F)cc2)cnn1-c1ccccc1 | -24.3% | –
20 | CCc1nc(NCCO)c(C#N)c2c1CCCC2 | 8.09% | –
21 | CCOC(=O)c1c(NC(=O)c2cccs2)sc(C)c1C | 50.7% | –
22 | Cc1ccc(C(=O)CCC(=O)N(C)CC(=O)Nc2c(Cl)cccc2Cl)cc1 | 21.6% | –
23 | C=C(C)Cn1c(N2CCCC2)nc2c1c(=O)[nH]c(=O)n2C | 12.6% | –
24 | CN1CCN(NC(=O)c2ccc(S(=O)(=O)N3CCCCCC3)cc2)CC1 | -6.85% | –
25 | COc1ccc2cc(C(=O)C3CCCN(C(=O)c4sc(C)nc4C)C3)ccc2c1 (stereo not given) | – | 13.1 µM (active)
26 | COC(=O)c1ccc(CSc2nncn2C)cc1 | 23% | –
27 | CCOc1ccc2[nH]c(=O)c(CN(CCCO)S(=O)(=O)c3ccc(F)cc3)cc2c1 | 22.7% | –
28 | Clc1ccc(C(Cn2ccnc2)OCc2ccsc2Cl)c(Cl)c1 (stereo not given) | – | 6.75 µM (active)
29 | O=C(c1ccc2c(c1)OCO2)N1CCN(C(=O)c2ccco2)CC1 | 29% | –
30 | O=C1C=C(c2cccc(Br)c2)C[C@@H](c2ccc(F)cc2)C1 | – | 2.33 µM (active)
